According to PubChem BioAssay (NCATS):
Inconclusive results are not listed. Calls of active or inactive are those of the source. Calls follow the shape of the dose curve; as a rule, active = well fitted inhibition curve with a large enough effect; inconclusive = small, poorly fitted or top-dose-only effect; inactive = flat fitted curve, though single readings scatter.

Key:
Test in all cases: qHTS profiling for inhibitors of Plasmodium falciparum proliferation (AID 504749); also: nearly all actives have a fitted effect of over 60% in size
Details in all cases: P. falciparum in erythrocytes, SYBR Green DNA, 72 h; series mostly up to 28.7 µM
CP250 = test system: CP250
Procedure, shortened: (§1)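 SYBR Green fluorescence of parasite DNA, read after lysis and overnight dark incubation, measured growth over 72 h in erythrocyte culture at 0.3% parasitemia and 2.5% hematocrit. Data normalised to DMSO and 0.29 uM artemisinin, with plate-drift correction.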

CP252 = test system: CP252
Procedure, shortened: as §1

CP256 = test system: CP256
Procedure, shortened: as §1

CP260 = test system: CP260
Procedure, shortened: as §1

CP262 = test system: CP262
Procedure, shortened: as §1

CP265 = test system: CP265
Procedure, shortened: as §1

CP266 = test system: CP266
Procedure, shortened: as §1

CP268 = test system: CP268
Procedure, shortened: as §1

CP269 = test system: CP269
Procedure, shortened: as §1

CP286 = test system: CP286
Procedure, shortened: as §1

CP291 = test system: CP291
Procedure, shortened: as §1

CP297 = test system: CP297
Procedure, shortened: as §1

CP305 = test system: CP305
Procedure, shortened: as §1

CP315 = test system: CP315
Procedure, shortened: as §1

CP325 = test system: CP325
Procedure, shortened: as §1

CP329 = test system: CP329
Procedure, shortened: as §1

DFO2036 = test system: DFO2036
Procedure, shortened: as §1

DIV17 = test system: DIV17
Procedure, shortened: as §1

DIV14 = test system: DIV14
Procedure, shortened: as §1

CP335 = test system: CP335
Procedure, shortened: as §1

Measured: Potency
Potency is read from the fitted curve at half-maximal effect.

CC/C=C\C/C=C\C/C=C\CCCCCCCC(=O)O
not listed: DIV14 | CP335
inactive: all other assays above

C=CCOc1ccc(CC(=O)O)cc1Cl
not listed: CP335
inactive: all other assays above

O=C(O)c1cc(N=Nc2ccc(O)c(C(=O)O)c2)ccc1O
not listed: CP286 | DIV14
inactive: all other assays above

CN1C(C(=O)Nc2ccccn2)C(=O)c2sc(Cl)cc2S1(=O)=O (stereo unspecified)
not listed: CP291
inactive: all other assays above

CCOC(=O)C1=C(COCCN)NC(C)=C(C(=O)OC)C1c1ccccc1Cl (stereo unspecified)
active: DIV14 12 µM
not listed: DIV17 | CP335
inactive: all other assays above

CC(/C=C/C=C(\C)C(=O)O[C@@H]1O[C@H](CO[C@@H]2O[C@H](CO)[C@@H](O)[C@H](O)[C@H]2O)[C@@H](O)[C@H](O)[C@H]1O)=C\C=C\C=C(C)\C=C\C=C(/C)C(=O)O[C@@H]1O[C@H](CO[C@@H]2O[C@H](CO)[C@@H](O)[C@H](O)[C@H]2O)[C@@H](O)[C@H](O)[C@H]1O
not listed: DIV14
inactive: all other assays above

CO/N=C(/C(=O)N[C@@H]1C(=O)N2C(C(=O)O)=C(COC(N)=O)CS[C@H]12)c1ccco1
not listed: CP297 | DIV17
inactive: all other assays above

C=CCN1CCCC1CNC(=O)c1cc(S(N)(=O)=O)cc(OC)c1OC (stereo unspecified)
not listed: DFO2036
inactive: all other assays above

O=C1CCC(c2ccccc2)(C2CCN(Cc3ccccc3)CC2)C(=O)N1 (stereo unspecified)
not listed: CP297 | CP305 | DIV17 | DIV14 | CP335
inactive: all other assays above

COc1cc(C)c(/C=C/C(C)=C/C=C/C(C)=C/C(=O)O)c(C)c1C
not listed: CP297
inactive: all other assays above

Cc1ncc[nH]1
not listed: CP315
inactive: all other assays above

CC(CCc1ccc(O)cc1)NCC(O)c1ccc(O)cc1 (stereo unspecified)
not listed: DIV14
inactive: all other assays above

CC1CCC(NC(=O)N(CCCl)N=O)CC1 (stereo unspecified)
not listed: DIV14 | CP335
inactive: all other assays above

O=C(OC1C[C@@H]2CC3C[C@H](C1)N2CC3=O)c1c[nH]c2ccccc12 (stereo partly specified)
active: DIV14 7.57 µM | DIV17 7.57 µM
not listed: CP305 | CP335
inactive: all other assays above
